# This is a sample that favours compounds with a hit; in the whole collection about 19% have one here.
# KB-3-1 tox: kills parental KB-3-1 adenocarcinoma cells. KB-3-1 viability, CellTiter-Glo ATP luminescence, 72 h. Potency, µM (doses to about 46.1 µM), hits mostly cytotoxic. actives 1.4% (n = 400,000). AID 1347075; also: nearly all actives have a fitted effect of over 60% in size
#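 Parental KB-3-1 adenocarcinoma cells in phenol-red-free DMEM with 10% FBS were pin-treated with compounds at several concentrations, incubated 72 h at 37 °C, and viability read by CellTiter-Glo luminescence; concentration-effect curves were fitted after normalization.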
# HT1080NT lethal: kills 2HG-producing HT-1080-NT fibrosarcoma cells; HT-1080-NT fibrosarcoma viability, CellTiter-Glo ATP luminescence, 48 h; Potency, µM (doses to about 46.1 µM), without a hit: at the highest dose activity, negative = less viability, usual class: cytotoxic; actives 1.6% (n = 360,000); AID 686970;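 also: NT is the 2HG producing partner of a matched IDH1 knockdown line; 0% = DMSO-treated cells and -100% = media-only wells without cells; nearly all actives have a fitted effect of over 55% in size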
#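 Luminescent CellTiter-Glo readout after 48 hours of compound exposure at 37 degrees C defined viability of HT-1080-NT cells. Activity was normalized to DMSO wells and cell-free media wells; concentration-response curves were fitted and assigned curve classes.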
# DT40 TDP1 CPT: growth inhibition of DT40 Tdp1-/-;hTDP1 cells with camptothecin (screen for TDP1 inhibitors); chicken DT40 Tdp1-/-;hTDP1 cells + 20 nM CPT, ATP luminescence, 48 h; Potency, µM (series often up to 46.2 µM), for inactives: top-dose activity change, negative = growth inhibition, most hits filed as inhibitors; actives 12% (n = 420,000); AID 686979; also: nearly all actives have a fitted effect of over 55% in size
#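 Chicken DT40 Tdp1-/- cells stably complemented with human TDP1 were seeded at 400 cells/well in medium containing 20 nM camptothecin, exposed to pin-transferred compounds, and grown at 37 °C for at least 48 hr. Viability was read as ATP luminescence.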
# DT40 TDP1 no CPT: qHTS for Inhibitors of human tyrosyl-DNA phosphodiesterase 1 (TDP1): qHTS in cells in absence of CPT; AID 686978, 2013; DT40 Tdp1-/- hTDP1 cells, no CPT, ATP luminescence, 48 h; actives 15% (n = 420,000); Potency, µM (doses to about 46.2 µM), inactives show at the top dose activity change, negative = growth inhibition, actives largely listed as inhibitors; also: nearly all actives have a fitted effect of over 55% in size
#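 Compound effects on proliferation are scored in DT40 Tdp1-/-;hTDP1 cells in the absence of CPT. ATP levels (CellTiter-Glo luminescence) are recorded after a ≥48 hr, 37 °C incubation.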
# HT1080 IDH1KD tx: HT-1080 IDH1 knockdown cell toxicity (counter line); HT-1080 IDH1 knockdown viability, ATP luminescence, 48 h; Potency, µM (doses to about 46.1 µM), for the others: at the top dose activity, negative = toxicity, usual class: cytotoxic; actives 2% (n = 360,000); AID 686971;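 also: 0% = DMSO wells and -100% = cell-free medium wells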
#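 Cytotoxicity counter-line: IDH1KD HT-1080, 48 h, CellTiter-Glo. Curves classed by r2, magnitude and activity.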
# KB-V1 MDR tox: kills drug-selected multidrug resistant KB-V1 cells | KB-V1 MDR cells viability, CellTiter-Glo, 72 h | Potency, µM (top dose mostly 46.1 µM), actives largely listed as cytotoxic | actives 3.4% (n = 400,000) | AID 1347076; also: nearly all actives have a fitted effect of over 60% in size
#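 Cytotoxicity via CellTiter-Glo luminescence after 72 h compound exposure at 37 degrees C. Cells: drug-selected KB-V1 line, DMEM phenol-red free plus 10% FBS. Compounds tested at multiple concentrations; normalized data fitted to concentration-effect curves.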
# * = called active by the depositor; i = inactive; ? = inconclusive; · = no result shown. Calls follow the shape of the dose curve; as a rule, active = well fitted curve in the direction sought with a large enough effect; inconclusive = small, poorly fitted or top-dose-only effect, or another doubt; inactive = no such curve, though single readings can be large; an effect the other way counts as inactive or inconclusive. Unless noted, % is scaled to controls: 0 for no effect and ±100 for the full control effect; potency is read from the fitted curve at half-maximal effect.
SMILES,KB-3-1 tox,HT1080NT lethal,DT40 TDP1 CPT,DT40 TDP1 no CPT,HT1080 IDH1KD tx,KB-V1 MDR tox
Cc1ccc(-c2nc(CS(=O)CC(=O)NCCc3ccc(Cl)cc3)c(C)o2)cc1 (configuration not stated),i,·,?,?,·,i
O=C(Nc1ccc2c(c1)OCO2)C1Cc2c(-c3cccnc3)ccnc2O1 (configuration not stated),i,17%,-23%,?,2%,i
Cc1cc(NC(=O)C(C)Sc2nnc(NCc3ccco3)s2)no1 (configuration not stated),i,8%,-20%,0%,5%,i
COc1cc(O)c(C=NN2C(=O)CSC2=S)c(OC)c1,i,2%,21µM*,23µM*,2%,i
CN1CCN(C(=O)CN2C(=O)NC(C)(c3ccc4ccccc4c3)C2=O)CC1 (configuration not stated),i,0%,-4%,-2%,3%,i
Cc1cccc(C(=O)Nc2ccccc2C(=O)OCc2c(C)noc2C)c1,i,9%,-16%,?,-1%,3.3µM*
COc1cccc(-c2csc(NC(=O)Nc3ccccc3)n2)c1,i,?,7.3µM*,2.3µM*,-29%,?
Cc1cccc(N2CCN(C(=O)c3cccc(-n4c(C)nc5cccnc54)c3)CC2C)c1 (configuration not stated),i,·,8.2µM*,6.5µM*,·,i
Cc1ccc(C(=O)Nc2nc(-c3ccc([N+](=O)[O-])cc3)cs2)o1,i,29%,15µM*,12µM*,16%,i
CC(=O)Nc1ccc(S(=O)(=O)NCCc2csc3nc(-c4cccc(C)c4)nn23)cc1,·,·,?,21µM*,·,·
COc1ccc(CNC(=O)CSc2nnc3c(Cl)cc(C(F)(F)F)cn23)cc1OC,i,20%,7%,-1%,16%,?
CC(C)NCC(=O)NC12CC3CC(CC(C3)C1)C2,i,2%,?,-21%,6%,21µM*
COc1ccc([C@H]2CC(=O)C=C(c3cc(C)ccc3F)C2)cc1,i,4%,-23%,?,-2%,i
CC(CNC(=O)c1csc2c1CCCCC2)c1ccccc1 (configuration not stated),i,·,21µM*,16µM*,·,i
O=C1C(Nc2ccc(O)cc2)=C/C(=N/S(=O)(=O)c2cccs2)c2ccccc21,3.3µM*,2.3µM*,1.2µM*,1.5µM*,1.5µM*,13µM*
COc1ccc(F)cc1S(=O)(=O)Nc1ccncc1,i,-1%,10%,-18%,-2%,i
CSc1ccccc1C(=O)NCC1Cc2cc(F)cc(-c3cnccn3)c2O1 (configuration not stated),·,·,21µM*,?,·,·
CN(C)S(=O)(=O)c1cccc(C(=O)N2CCc3ccccc32)c1,i,-2%,?,?,-5%,i
CCc1oc(C(=O)OC)cc1CSC(=N)N,?,-1%,?,?,-6%,i
COc1ccccc1CNC(=O)CCC(=O)N1CC(C)Sc2ccccc21 (configuration not stated),i,1%,18µM*,?,-10%,i
CC(=O)Nc1ccc(NC(=O)CCCCCN2C(=O)c3ccccc3C2=O)cc1,i,1%,3%,-5%,4%,i
O=C(c1ccccc1)c1coc(-c2ccccc2)c1,i,21%,?,?,19%,?
Brc1ccc2ncnc(Nc3ccc(N4CCOCC4)cc3)c2c1,?,-25%,12µM*,9.2µM*,-27%,2.9µM*
O=c1[nH]c(=O)n(-c2ccc(F)cc2)c2c1C(C(F)(F)F)(C(F)(F)F)N=C(c1ccc(F)cc1)N2,i,15µM*,4.6µM*,3.3µM*,18µM*,?
CCCCC1=CC2=C(c3ccco3)C(=O)C(C)(OC(=O)c3ccc(OC)cc3)C(=O)C2=CN1CCc1ccccn1 (configuration not stated),i,24%,5.8µM*,9.2µM*,4%,?
SMILES,KB-3-1 tox,HT1080NT lethal,DT40 TDP1 CPT,DT40 TDP1 no CPT,HT1080 IDH1KD tx,KB-V1 MDR tox
CC1OC2(C)OC(=N)C1(C#N)C(C#N)(C#N)C2c1ccccc1 (configuration not stated),i,-4%,-23%,?,4%,i
CC1=C(C(=O)OC2CCCC2)C(c2ccccc2C(F)(F)F)CC(=O)N1 (configuration not stated),i,·,18µM*,15µM*,·,i
Cc1ccc(NC(=O)CSc2nnc(-c3ccccc3)n2C)cc1,?,·,-1%,-20%,·,i
COc1cccc(-c2cc(NC=O)c3ncc(-c4cccc(C(=O)NCCN(C)C)c4)n3c2)c1,i,23µM*,?,?,21µM*,i
CC(=O)N1CC2(CC(c3ccc(Cl)cc3Cl)=NO2)CN1c1cccc(Cl)c1 (configuration not stated),i,-8%,?,?,-10%,i
CC(C)(C)C(=O)N1CCN(c2ccnc3cc(Cl)ccc23)CC1,i,14%,?,?,0%,?
COc1ccccc1CCNC(=O)c1ccc2c(c1)c(C)c(C)n2Cc1ccc(Cl)cc1,i,·,23µM*,21µM*,·,i
CC(C)CN(CC(C)C)c1ccc(/C=C/c2ccnc3ccccc23)cc1,i,·,13µM*,18µM*,·,i
CC(=O)Nc1cccc(-c2ccnc3c2CC(C)(C(=O)NC(C)C)O3)c1 (configuration not stated),i,-1%,?,-18%,3%,i
Cc1nn(C(=O)c2ccccc2)c(C)c1S(=O)(=O)N1CCCCCC1,i,·,-13%,-24%,·,?
Cc1csc(NC(=S)NC(=O)c2ccccc2)n1,i,7%,?,18µM*,-9%,i
